From PubChem BioAssay
A selection: hits, their analogues and other compounds. The true share with any hit is near 4.7%.
PfHsp90 yeast 2: growth inhibition of yeast expressing Plasmodium Hsp90 | AID 504621 | inhibition, % at 9.4 µM | 310,000 compounds, 0.32% hits | S. cerevisiae expressing PfHsp90, BacTiter-Glo ATP, 48 h; yeast lacking PDR1 and PDR3 efflux regulators;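 active = every replicate shows inhibition above about 80%, whatever the replicate mean, limit read from the data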;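 also: 0% = DMSO neutral controls and 100% = 20 µM radicicol positive controls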
tim23-1 inh: growth inhibitors of tim23-1 mutant yeast; S. cerevisiae tim23-1 growth, BacTiter-Glo luminescence, 24 h; inhibition, % at 20 µM; 330,000 compounds, 1.3% hits;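 active = growth inhibition of the mutant yeast at or above 50%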;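 also: temperature-sensitive mutant grown at 25 °C; plate controls were DMSO-treated mutant yeast for no effect and medium wells lacking yeast for full effect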
ATG4B inhibitor: ATG4B (human) cysteine protease inhibition; Q9Y4P1; ATG4B cleavage of LC3-PLA2, NBD-HPC fluorescence, 1 h; inhibition, % at 8.33 µM; 340,000 compounds, 0.51% hits; AID 504462; in the data active = inhibition above about 40%
Target sequence (Q9Y4P1 whole entry, looked up): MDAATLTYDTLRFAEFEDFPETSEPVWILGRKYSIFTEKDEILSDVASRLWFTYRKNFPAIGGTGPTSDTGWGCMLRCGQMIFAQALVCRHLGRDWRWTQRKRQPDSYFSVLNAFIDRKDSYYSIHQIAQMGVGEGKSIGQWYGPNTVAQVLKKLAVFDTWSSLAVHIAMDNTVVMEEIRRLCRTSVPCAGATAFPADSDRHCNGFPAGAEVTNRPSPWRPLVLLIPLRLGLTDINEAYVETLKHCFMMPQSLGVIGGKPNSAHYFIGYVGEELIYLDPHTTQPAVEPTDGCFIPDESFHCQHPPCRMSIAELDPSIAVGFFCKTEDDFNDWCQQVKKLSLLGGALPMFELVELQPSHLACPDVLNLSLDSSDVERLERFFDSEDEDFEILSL
TIM10 inh: TIM10 yeast growth inhibition; inhibition, % at 10 µM; S. cerevisiae TIM10 strain growth, BacTiter-Glo luminescence, 24 h; AID 463195; 330,000 compounds, 1.4% hits;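 active = inhibition of 40% or more at the single tested concentration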;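 also: wild-type TIM10 isogenic control strain grown at permissive 25 °C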
SKKanGAS inh: blocks kanamycin growth of S. pyogenes SKKanGAS strain. 300,000 compounds, 1.3% hits. inhibition, % at 7.5 µM. AID 1662. BacTiter-Glo, 6 h;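 active = mean replicate score, as percent of positive control median, at least 50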;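 also: strain carries kanamycin resistance gene driven by streptokinase promoter and grows in 40 µg/ml kanamycin; loss of luminescence reflects streptokinase promoter inhibition or plain growth inhibition; 0% = median of DMSO wells and 100% = positive control at its reference dose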
tim10-1 inh: tim10-1 yeast growth inhibition | S. cerevisiae tim10-1 ts strain growth, BacTiter-Glo, 24 h | inhibition, % at 20 µM | 330,000 compounds, 2.2% hits;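 active = inhibition of at least 40%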;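 also: mutant grown at 25 °C; 0% = DMSO wells with yeast and 100% = wells holding no yeast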
Starred values were filed as active, the others as inactive; u = inconclusive; x = not tested or not shown.

SMILES	PfHsp90 yeast 2	tim23-1 inh	ATG4B inhibitor	TIM10 inh	SKKanGAS inh	tim10-1 inh
O=C1CCCN1CCCNc1ccc(S(=O)(=O)N2CCCCC2)cn1	31	-1	-5	-1	0	9
CCOc1ccc(C(O)(CCC(C)C)C(CN2CCOCC2)c2ccccc2)cc1 (stereo not given)	-19	49	-6	28	0	23
CCCN(C(=O)CCCSc1nc2ccccc2[nH]1)c1c(N)n(Cc2ccccc2)c(=O)[nH]c1=O	x	5	-1	-5	14	9
CCCCN(CC)S(=O)(=O)c1ccc(C(=O)N(CCCN(C)C)c2nc3cc(C)cc(C)c3s2)cc1	-6	10	-1	31	-2	35
COc1ccccc1-c1cc(=O)c2c(O)ccc([N+](=O)[O-])c2o1	35	17	-9	-2	70*	-29
CC(C)(C)c1ccc(C(=O)NC(=S)NNC(=O)COc2ccccc2)cc1	3	25	-9	-54	91*	11
N#C/C(=N\Nc1ccc(Cl)cc1)C(=O)c1ccccc1	-14	22	29	-10	30	28
Cc1ccc(O)c(NC(=S)NC(=O)c2ccc(-c3ccc(Cl)cc3)o2)c1	122*	23	-15	1	96*	15
CC(=O)Nc1nc2ccccc2n1CCOc1ccccc1Cl	-19	-4	1	0	19	23
O=C1NC(c2ccc(Cl)cc2)Oc2ccccc21 (stereo not given)	3	33	1	5	1	19
O=C(NC(=S)Nc1ccc(N2CCOCC2)c(Cl)c1)c1cncc(Br)c1	20	38	-12	-3	71*	28
COc1cc(C(=O)NNC(=S)NC(=O)c2ccc(Cl)cc2)cc(OC)c1OC	-27	16	-17	5	93*	21
OC(Cn1cncn1)(c1ccc(F)cc1)c1ccc(Cl)cc1 (stereo not given)	94*	-342	-6	-60	1	-175
Cc1ccc(NC(=O)c2ccc3c(=O)n4c(nc3c2)CCC4)cc1S(=O)(=O)N(C)C	x	0	-4	8	x	-9
CCCCNc1c(-c2ccc(SC(C)CC)c(OC)c2)nc2ccc(C)cn12 (stereo not given)	-13	-1	19	0	72*	34
O=S(=O)(c1ccc(NCc2ccc(F)cc2)nc1)N1CCCC1	7	14	-2	-4	-9	18
O=C(Cc1ccccc1[N+](=O)[O-])NNC(=O)c1cccs1	3	-10	-4	3	x	5
CCCCCCCn1c(NC(=O)CC)nc2ccccc21	-21	33	4	17	104*	35
Cc1c(C(=O)NCCCN2CCOCC2)sc2ncnc(N3CCN(c4ccccc4)CC3)c12	-4	x	-9	x	x	x
Cc1cc(N/N=C/c2cccc(Cl)c2)nc(-n2nc(C)cc2C)n1	-34	34	-2	26	104*	21
O=S(=O)(Nc1ccc(S(=O)(=O)Nc2ccccc2)cc1)c1ccccc1	2	5	-4	-4	5	19
CN(C(=O)c1ccc(NC(=O)Cc2cccc(NC(=O)C3CCN(C(=O)C4CCC4)CC3)c2)cc1)C1CC1	-5	x	-9	x	x	x
COc1ccc([C@H]2CC(=O)C=C(c3cccc(OC)c3OC)C2)cc1OC	x	25	-4	6	x	9
COC(=O)c1cc(S(=O)(=O)Nc2cc(OC)cc(OC)c2)cn1C	21	2	-6	-3	-3	-5
O=C(NNC(=S)NC(=O)c1ccccc1)c1ccc(O)cc1	16	12	1	2	74*	8
SMILES	PfHsp90 yeast 2	tim23-1 inh	ATG4B inhibitor	TIM10 inh	SKKanGAS inh	tim10-1 inh
CC1CCN(C(=O)CSc2nnc(CNC(=O)c3c(F)cccc3F)o2)CC1	-14	-6	-8	3	u	-19
Cc1sc(NC(=O)c2ccco2)c(C(c2cccnc2)N2CCC(C)CC2)c1C (stereo not given)	92*	40	15	39	19	37
O=C(NNC(=S)NC(=O)c1sc2ccccc2c1Cl)c1ccc(Cl)cc1	-3	20	4	-32	96*	-6
COc1cc(/C=C/c2ccc3cccc(O)c3n2)cc(Cl)c1OC	-14	18	3	10	107*	39
CC(=O)Nc1ccc(NC(=O)c2nc(S(=O)(=O)Cc3cccc(C)c3)ncc2Cl)cc1	-13	24	-14	19	3	3
CCOC(=O)Cc1c(C)nc2c(-c3cccc(Br)c3)c[nH]n2c1=O	19	13	-3	7	95*	6
CCOc1ccc(N2C(=O)CSC2=S)cc1	-2	-1	6	1	-1	-9
O=S(=O)(Nc1ccc(Cc2ccncc2)cc1)c1cccs1	-7	10	4	0	-3	11
CCOC(=O)C(Cc1ccccc1)NC(=O)CCc1c(C)nc2ncnn2c1C (stereo not given)	18	1	-4	-2	6	14
Cc1ccc(S(=O)(=O)N2c3ccccc3OCC2C(C)(C)C)cc1 (stereo not given)	-8	18	17	23	58*	22
CC(C)n1nc(C(=O)Nc2nnc(SCc3c(Cl)cccc3Cl)s2)c2ccccc2c1=O	-27	20	13	12	64*	23
CCC(CC)C(=O)Nc1ccc(Sc2ccc([N+](=O)[O-])cc2)cc1	-6	22	-6	23	11	25
CCc1c(C)nc2cc(-c3ccc(OC)c(OC)c3)nn2c1N1CCC(C)CC1	-14	15	-9	31	57*	30
COc1cccc(NC(=O)CCc2nc(-c3ccccc3F)no2)c1	-16	-10	4	-29	-4	-1
NC(=O)CSc1nccn1Cc1ccc2c(c1)OCO2	-9	15	0	-4	3	9
COC1=C(N)C(=O)c2nc(-c3nc(C(=O)O)c(C)c(-c4ccc(OC)c(OC)c4O)c3N)ccc2C1=O	x	-2	69*	-57	x	-63
O=[N+]([O-])c1cc([N+](=O)[O-])c2oc(-c3ccccc3)c(Br)c2c1O	-17	x	29	x	69*	x
CC1(C)CC(=O)C2=C(C1)c1c(ccc3ccccc13)NC2c1cc([N+](=O)[O-])cc([N+](=O)[O-])c1O (stereo not given)	-24	22	21	27	72*	34
CCOC(=O)c1ccc(NC2=CC(=O)C(=O)c3ccccc32)cc1	-16	-35	-7	-13	70*	-5
CCCCn1c(N)c(N(CCC(C)C)C(=O)c2ccc3ccccc3c2)c(=O)[nH]c1=O	7	-3	-5	2	x	6
CCn1c(=O)c(C(=O)NNC(=O)c2ccc(Cl)cc2Cl)c(O)c2ccccc21	9	34	-2	14	75*	-28
O=[N+]([O-])c1cc(Br)c(O)c(/C=N/Nc2nnnn2-c2cccc3ccccc23)c1	-4	32	17	10	66*	25
